High-throughput results as filed in PubChem.
KB-3-1 cytotox: qHTS assay for MDR1-selective chemotherapeutics: Primary screen using the parental adenocarcinoma cell KB-3-1; 400,000 compounds, 1.4% hits; KB-3-1 viability, CellTiter-Glo ATP luminescence, 72 h; AID 1347075, 2019; Potency, µM (series often up to 46.1 µM), most hits filed as cytotoxic; also: nearly all actives have a fitted effect of over 60% in size
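Cytotoxicity measured as CellTiter-Glo luminescence after 72 h at 37 C. Compound titrations were pinned onto drug-naive KB-3-1 parental adenocarcinoma cells grown in DMEM with 10% FBS, and normalized data fitted to concentration-response curves.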
KB-V1 cytotox: qHTS assay for MDR1-selective chemotherapeutics: Primary screen using the drug-selected MDR subline cells KB-V1. KB-V1 MDR cells viability, CellTiter-Glo, 72 h. 400,000 compounds, 3.4% hits. Potency, µM (series often up to 46.1 µM), actives largely listed as cytotoxic. AID 1347076, 2019; also: nearly all actives have a fitted effect of over 60% in size
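KB-V1 MDR subline cells in DMEM (phenol-red free, 10% FBS) exposed to compounds in qHTS concentration series for 72 h at 37 degrees C. Viability read by CellTiter-Glo luminescence; concentration-effect curves fitted after normalization and correction.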
TDP1 cell CPT: qHTS for Inhibitors of human tyrosyl-DNA phosphodiesterase 1 (TDP1): qHTS in cells in presence of CPT; chicken DT40 Tdp1-/-;hTDP1 cells + 20 nM CPT, ATP luminescence, 48 h; Potency, µM (series often up to 46.2 µM), most hits filed as inhibitors; 420,000 compounds, 12% hits; also: nearly all actives have a fitted effect of over 55% in size
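Chicken DT40 Tdp1-/- cells complemented with human TDP1, 400 cells/well, exposed to compounds plus 20 nM camptothecin for at least 48 h at 37 C; viability read as ATP content by CellTiter-Glo luminescence.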
TDP1 cell noCPT: qHTS for Inhibitors of human tyrosyl-DNA phosphodiesterase 1 (TDP1): qHTS in cells in absence of CPT; DT40 Tdp1-/- hTDP1 cells, no CPT, ATP luminescence, 48 h; Potency, µM (top dose mostly 46.2 µM), actives largely listed as inhibitors; 420,000 compounds, 15% hits; also: nearly all actives have a fitted effect of over 55% in size
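No-CPT arm: Tdp1-/-;hTDP1 DT40 cells (400/well) plus compounds, incubated ≥48 hr at 37 °C. Readout CellTiter-Glo luminescence.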
HT1080NT lethal: qHTS for induction of synthetic lethality in tumor cells producing 2HG: qHTS for the HT-1080-NT fibrosarcoma cell line; HT-1080-NT fibrosarcoma viability, CellTiter-Glo ATP luminescence, 48 h; Potency, µM (titrated, usually from 46.1 µM), usual class: cytotoxic; 360,000 compounds, 1.6% hits;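 also: NT is the 2HG producing partner of a matched IDH1 knockdown line; nearly all actives have a fitted effect of over 55% in size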
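Luminescent CellTiter-Glo readout after 48 hours of compound exposure at 37 degrees C defined viability of HT-1080-NT cells. Activity was normalized to DMSO wells and cell-free media wells; concentration-response curves were fitted and assigned curve classes.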
HT1080 IDH1KD tx: qHTS for induction of synthetic lethality in tumor cells producing 2HG: qHTS for the HT-1080-IDH1KD cell line | HT-1080 IDH1 knockdown viability, ATP luminescence, 48 h | Potency, µM (highest dose often 46.1 µM), most hits filed as cytotoxic | 360,000 compounds, 2% hits | AID 686971, 2013
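% activity derives from luminescence (CellTiter-Glo), normalised to DMSO and no-cell wells. HT-1080-IDH1KD cells, 750/well, had 48 h compound exposure at 37 °C.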
Hits are given with their value; 0 = inactive; ? = inconclusive; - = no result shown. Sampled rows, rich in hits. Any-hit rate of the full collection: about 19%. Calls follow the shape of the dose curve; as a rule, active = well fitted curve in the direction sought with a large enough effect; inconclusive = small, poorly fitted or top-dose-only effect, or another doubt; inactive = no such curve, though single readings can be large; an effect the other way counts as inactive or inconclusive.

SMILES	KB-3-1 cytotox	KB-V1 cytotox	TDP1 cell CPT	TDP1 cell noCPT	HT1080NT lethal	HT1080 IDH1KD tx
CN(C)c1ccc(-c2ccnc3c2CC(C)(C(=O)NCC2CC2)O3)cc1 (centres undefined)	0	0	5.17µM	5.17µM	0	0
CCOc1ccc(CCNC(=O)CSc2nc3ncc(Cl)cc3[nH]2)cc1OCC	0	?	0	0	0	0
Cc1cn(C)c(CC(=O)Nc2cccc(C#N)c2)c1C(=O)O	0	?	0	0	-	-
COc1ccc(N=C2CC(C)(C)CC(=O)/C2=C(/O)c2ccccc2)cc1	0	0	0	?	0	0
Cc1ccc2oc(C(=O)N(C)Cc3ccc(C)o3)c(C)c2c1	0	0	8.2µM	16µM	0	0
O=C(COC(=O)Cc1c[nH]c2ccccc12)Nc1ccccc1C(F)(F)F	0	0	0	0	0	0
CCN(CC)S(=O)(=O)c1cc(-c2nnc(-c3ccc(Br)cc3)o2)ccc1Cl	?	0	12µM	18µM	0	0
CCc1ccc(-c2csc(NC(=O)C3CC(=O)N(c4ccc5c(c4)OCCO5)C3)n2)cc1 (centres undefined)	?	0	16.4µM	16.4µM	?	?
COc1ccc(Cn2cc(S(=O)(=O)c3ccc(Cl)cc3)c(=O)c3cc4c(cc32)OCO4)cc1	0	0	0	0	-	-
CCn1c(C)c(/C=N/Nc2nc3ccccc3s2)c2ccccc21	0	0	17.8µM	17.8µM	3.55µM	8.91µM
CCCCNS(=O)(=O)c1ccc2nc(SCC(=O)Nc3ccccc3Cl)[nH]c2c1	0	0	?	?	?	?
CC1CCC(NC(=O)COC(=O)c2n[nH]c(=O)c3ccccc23)CC1 (centres undefined)	0	0	0	0	0	0
CC1(C)OC(=O)C2=C(C[C@@H](CCc3ccccc3)O[C@H]2C2CCCC2)O1	0	0	?	?	0	0
Cc1ccc(NC(=O)CCCc2nc3ccccc3c(=O)[nH]2)c(Cl)c1	0	0	18.4µM	14.6µM	0	0
O=S(=O)(Nc1nc2ccccc2nc1N1CCc2ccccc2C1)c1ccc(Br)cc1	?	0	?	18µM	0	?
CCc1ccc2nc(NC(=O)C3CCN(c4ncnc5sc(C)c(C)c45)CC3)sc2c1	0	0	?	?	0	0
COc1ccc2nc(C(c3ccc(C)cc3)n3c(-c4ccccc4Br)nc4ccccc43)[nH]c2c1 (centres undefined)	0	0	?	?	0	0
CCOc1ccc2nc(N3CCCC3C(=O)N3CCC(c4nc5ccccc5o4)CC3)nc(C)c2c1 (centres undefined)	-	-	0	0	-	-
CC1Cc2cc(S(=O)(=O)NCCC(=O)N(C)Cc3ccccc3)ccc2N1C(=O)C1CC1 (centres undefined)	0	0	?	?	0	0
CC1(C)C(c2ccccc2)=NC(c2ccc(Br)cc2)N1O (centres undefined)	0	0	0	?	0	0
COc1cccc(CN(C)C(=O)c2cc(COc3ccc4ncccc4c3)on2)c1	4.11µM	4.11µM	3.26µM	2.91µM	?	0
OC(c1cccc(Cl)c1)c1ncc(-c2cccc3ccccc23)[nH]1 (centres undefined)	0	0	21µM	16µM	0	?
COc1cc2c(NC3CCN(C)CC3)nc(N3CCCN(C)CC3)nc2cc1OCCCN1CCCC1	?	0	?	?	-	-
Cc1ccc(NC(=S)NNC(=O)c2ccc(N3CCOCC3)c([N+](=O)[O-])c2)cc1Cl	?	16.4µM	0	0	0	0
